activation, outcome and viability change data for six compounds are collected here from PubChem BioAssay (NCATS).

The structures appear in SMILES notation. Inconclusive results are not listed. The source made the active and inactive calls. Unless noted, the call rests on the fitted dose curve; in most records, active means well fitted curve in the direction sought with a large enough effect; inconclusive means small, poorly fitted or top-dose-only effect, or another doubt; inactive means no such curve, though single readings can be large; an effect the other way counts as inactive or inconclusive.

The target in assay [1] is Thyrotropin-releasing hormone receptor (Homo sapiens) (UniProt P34981). The experiment in a line: qHTS for Small Molecule Agonists and Allosteric Enhancers of Human TRH Receptor: Validation Screen for Agonists (AID 493127;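 active means calcium activation more than 3 SD above the typical response in the agonist read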;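 further: intracellular calcium rise by fluo-8 fluorescence before TRH EC20 addition; 0% is about no effect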). The note with it: TRH receptor agonist cell assay; at 2 µM; stronger effect = higher value. The method in brief: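 Read-out: intracellular calcium release measured kinetically by FDSS (fluo-8, ex 480/em 530 nm), 1 reading/s after a 10-cycle baseline. TRHR cells, 2000/well, cultured 18 h at 33.5C, dye-loaded at room temp. Compound-evoked positive calcium signal flags agonists.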
In general terms: qHTS replaces the single test concentration by a dilution series.

Assay [2] in a line: Nrf2 qHTS screen for inhibitors: Validation (AID 493153; active means well fitted inhibition curve with a large enough effect in the main read-out, with a control signal flat, not every such curve was filed as active). The note with it: A549 ARE-Fluc reporter, 18-24 h; viability change: measured here: cytotoxicity max response; luciferase luminescence, at 46.1 µM (top of the series). An excerpt: NIH Molecular Libraries Probe Production Network [MLPCN] NIH Chemical Genomics Center [NCGC] MLPCN Grant: R03-MH092170-01 Assay Provider: Shyam Biswal, Johns Hopkins University Assay Overview: Nrf2 is a transcription factor that maintains cellular redox homoestasis and protects cells from xenobiotics. Nrf2 binds to the antioxidant response element (ARE) to induce gene expression of a broad spectrum of genes that encode for antioxidants. […] Finding a small molecule that act as an inhibitor of Nrf2 function would represent a novel therapeutic target that could lead to improvement in survival of patients undergoing chemo- and/or radio- therapy. 1. […]
Assay Protocol Summary: A concentration-response assay was performed with A549 ARE_Fluc cells which are suspended in 5% FBS OPTI-MEM. […] The plate is then incubated at 37deg C at 5% CO2 for 30 minutes before they are read on the ViewLux (Perkin Elmer) for a fluorescent read Ex=405(10)/Em=525(10) for a 3 second exposure, 2x binning, and high gain. […] Afterwards another ViewLux read is performed using the clear filter to get a luminescent read with the settings of 40 second exposure, 2x binning, and high gain. Cytotoxicity is assessed through the first fluorescent read and then biochemical activity against Nrf2 is measured in the luminescent read.

Assay [3] has as its target Galactokinase (Homo sapiens) (UniProt P51570). Put plainly: qHTS Validation Assay for Inhibitors of Human Galactokinase (GALK) (AID 493189). Further: 0% is about no effect. Particulars: purified human GALK enzyme activity, qHTS 7-point titration; series mostly up to 57.5 µM. The method, boiled down: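 5 nM GALK / 100 uM galactose / 35 uM ATP, 20 mM HEPES pH8.0, 5 mM MgCl2, 60 mM NaCl, 1 mM DTT, 0.01% BSA (final). RT 1 h; Kinase-Glo Plus luminescence.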

Assay [4] can be described thus: Validation screen for small molecules that induce DNA re-replication in SW480 colon adenocarcinoma cells (AID 504364). Further: 0% is about no effect. The note with it: DNA re-replication phenotype (high-content imaging); series mostly up to 46.1 µM. The method in brief: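 Read-out: total Hoechst intensity of nuclei by fluorescence scanning imager; hits raise the fraction of nuclei with elevated DNA content. Cells received compound for 48 hr at 37 C before a 40 min stain.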

Assay [5] has as its target Peptidyl-prolyl cis-trans isomerase NIMA-interacting 1 (Homo sapiens) (UniProt Q13526). The experiment in a line: qHTS Validation Assay to Find Inhibitors of Pin1 (AID 504536; active means well fitted inhibition curve with a large enough effect in the polarisation, with a control signal flat, not every such curve was filed as active; the % refers to the polarisation;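 further: 0% = full Pin1 enzyme wells and -100% = no-enzyme wells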). The note with it: Pin1 fluorescence polarization peptide binding assay; series mostly up to 57.5 µM. The method, boiled down:
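Fluorescence polarization competition: compounds (titration) displace HiFluor-488-labeled Pin1-1b peptide from Pin1 (0.3 uM final) in pH 7.5 HEPES buffer with DTT, 10 min at room temperature; %Activity normalized to no-enzyme wells, curves fitted.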

Assay [6] concerns the target Phosphoglycerate kinase, glycosomal (Trypanosoma brucei brucei) (UniProt P07378). The experiment in a line: qHTS Validation Assay to Find Inhibitors of Phosphoglycerate Kinase (AID 504547).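 Further: control wells lack PGK and mark full inhibition.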 The note with it: enzymatic PGK inhibition, coupled luminescence read-out; series mostly up to 57.5 µM. The method, boiled down:
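In TEA buffer (100mM, pH 7.6) containing 5mM MgCl2 and 0.01% Tween-20, the GAPDH-coupled PGK reaction proceeded for 60 minutes at room temperature before a single luminescence reading using Kinase-Glo Plus.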

A short description of assay [7]: qHTS for Inhibitors of Plasmodium falciparum (DD2) proliferation (AID 504314).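 Further: parasite DNA measured by SYBR Green fluorescence after red cell lysis; plate controls were DMSO vehicle for no effect and artemisinin wells for full effect.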 Particulars: P. falciparum Dd2 in erythrocytes, SYBR Green growth, 72 h; series mostly up to 6.11 µM. An excerpt:
Plasmodium falciparum is a virulent malarial parasite that kills 1-2 million people worldwide each year. Malaria not only inflicts tremendous suffering and morbidity on the human population, but has dramatically influenced the course of civilization with profound sociological and economic implications (Shah, S. 2010). Transmitted by mosquitoes, the sporozoite form of the parasite enters the blood stream to infect hepatocytes, where they become merozoites that infect red blood cells (erythrocytes). Within erythrocytes, merozoites begin a […] cycle of growth and division, after which the parasite is released to infect new red blood cells. Gametocytes, which form within erythrocytes as well, circulate in the bloodstream and are ingested by the mosquito, thereby completing the life cycle (see CDC website). To profile malarial lines for differential chemical responses and to identify inhibitors of malarial growth, an assay that measures P. falciparum growth and replication within erythrocytes was employed. […] Because mature erythrocytes lack DNA, only Plasmodium-derived DNA is detected. […]
Bennett TN, Paguio, M., Gligorijevic, B., Seudieu, C., Kosar, A. D., Davidson, E., and Roepe, P. D. Novel, rapid, and inexpensive cell-based quantification of antimalarial drug efficacy Antimicrobial Agents Chemother. […]

The nature of assay [8]: qHTS for Inhibitors of Plasmodium falciparum (GB4) proliferation (AID 504315).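 Further: 0% = DMSO vehicle and -100% = 0.29 µM artemisinin control; nearly all actives have a fitted effect of over 50% in size.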 The note with it: P. falciparum GB4 in erythrocytes, SYBR Green DNA, 72 h; series mostly up to 6.7 µM. The method, boiled down:
(§1)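 Parasite growth measured as SYBR Green DNA fluorescence (ex 485, em 535 nm) after overnight lysis following 72 h culture at 37 °C, 0.3% parasitemia, 2.5% hematocrit. Values normalized against DMSO and 0.29 uM artemisinin controls, with plate-stack correction.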

Assay [9] in a line: qHTS for Inhibitors of Plasmodium falciparum (7G8) proliferation (AID 504316).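 Further: 0% = DMSO vehicle and -100% = 0.29 µM artemisinin full kill; nearly all actives have a fitted effect of over 65% in size.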 The note with it: P. falciparum 7G8 in erythrocytes, SYBR Green DNA, 72 h; series mostly up to 6.7 µM. The method in brief:
as §1

A short description of assay [10]: qHTS for Inhibitors of Plasmodium falciparum (CP250) proliferation (AID 504320).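 Further: plate controls were DMSO vehicle for no effect and 0.29 µM artemisinin control for full effect.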 Particulars: P. falciparum CP250 in erythrocytes, SYBR Green DNA, 72 h; series mostly up to 6.7 µM. The method in brief:
as §1

Chain of Thyrotropin-releasing hormone receptor (Homo sapiens) (P34981 whole entry, looked up): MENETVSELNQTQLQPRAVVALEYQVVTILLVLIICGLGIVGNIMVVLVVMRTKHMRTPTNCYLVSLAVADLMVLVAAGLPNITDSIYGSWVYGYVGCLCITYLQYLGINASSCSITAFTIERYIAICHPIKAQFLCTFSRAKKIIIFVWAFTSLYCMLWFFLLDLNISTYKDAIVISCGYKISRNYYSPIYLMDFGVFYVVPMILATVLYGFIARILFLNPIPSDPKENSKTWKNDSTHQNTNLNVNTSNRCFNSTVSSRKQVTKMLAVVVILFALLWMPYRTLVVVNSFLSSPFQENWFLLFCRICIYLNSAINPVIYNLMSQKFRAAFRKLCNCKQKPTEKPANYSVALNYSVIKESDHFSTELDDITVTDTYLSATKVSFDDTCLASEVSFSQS
Chain of Galactokinase (Homo sapiens) (P51570 whole entry, looked up): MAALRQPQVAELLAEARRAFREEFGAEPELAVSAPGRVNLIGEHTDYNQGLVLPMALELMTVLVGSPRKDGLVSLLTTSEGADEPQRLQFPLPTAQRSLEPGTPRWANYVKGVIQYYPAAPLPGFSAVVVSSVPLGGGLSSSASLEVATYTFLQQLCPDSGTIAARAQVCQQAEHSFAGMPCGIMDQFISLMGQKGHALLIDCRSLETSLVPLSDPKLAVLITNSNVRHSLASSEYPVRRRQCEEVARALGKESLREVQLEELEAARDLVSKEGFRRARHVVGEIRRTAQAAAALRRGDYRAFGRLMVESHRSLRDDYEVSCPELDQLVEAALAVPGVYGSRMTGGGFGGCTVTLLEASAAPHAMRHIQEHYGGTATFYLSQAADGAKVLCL
Chain of Phosphoglycerate kinase, glycosomal (Trypanosoma brucei brucei) (P07378 whole entry, looked up): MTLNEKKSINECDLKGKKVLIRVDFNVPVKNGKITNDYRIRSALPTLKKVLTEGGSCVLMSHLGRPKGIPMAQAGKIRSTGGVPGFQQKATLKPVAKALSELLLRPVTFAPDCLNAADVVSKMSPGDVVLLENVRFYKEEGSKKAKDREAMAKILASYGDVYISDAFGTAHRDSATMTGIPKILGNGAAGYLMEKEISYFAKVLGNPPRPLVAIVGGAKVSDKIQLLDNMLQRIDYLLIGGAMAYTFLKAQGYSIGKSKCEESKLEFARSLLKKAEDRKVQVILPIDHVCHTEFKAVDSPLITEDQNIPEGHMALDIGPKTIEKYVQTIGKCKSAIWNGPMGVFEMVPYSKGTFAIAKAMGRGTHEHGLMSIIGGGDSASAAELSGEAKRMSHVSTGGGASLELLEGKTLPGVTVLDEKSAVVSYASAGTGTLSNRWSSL
Chain of Peptidyl-prolyl cis-trans isomerase NIMA-interacting 1 (Homo sapiens) (Q13526 whole entry, looked up): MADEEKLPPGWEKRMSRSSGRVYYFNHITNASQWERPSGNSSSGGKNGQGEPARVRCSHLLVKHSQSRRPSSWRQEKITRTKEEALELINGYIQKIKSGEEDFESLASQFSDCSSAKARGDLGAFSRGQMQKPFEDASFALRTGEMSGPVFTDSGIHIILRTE

`Oc1ccc(/C=C/c2cc(O)cc(O)c2)cc1`: the activation in assay [1] was 0.812% (inactive). Also, the compound was classed as inactive in assay [2], in assay [3], in [4], in assay [5] and in assay [6]. Also, the viability change in assay [2] was -6.91%.
For the compound `O=c1[nH]c(=O)n([C@H]2C[C@H](O)[C@@H](CO)O2)cc1/C=C/Br`, in assay [1], the activation is 0.938% (inactive). Further, the outcome in assay [3] and in assay [4] was inactive.
As for `Cc1c(O)c(=O)ccn1C`, the outcome in assay [7], in [8], in assay [9] and in assay [10] was inactive.
Take `Cc1cc(C)c(NC(=O)C[C@H](CC(=O)O)c2cccc3ccccc23)c(C(=O)N2CCC3(CCCC3)CC2)c1`: in assay [1], the activation is 0.125% (inactive). In addition, the compound was called inactive in assay [3] and in [4].
As to `O=C(NCCNCC(O)COc1ccc(O)cc1)N1CCOCC1` (stereo not drawn), the activation in assay [1] is 1% (inactive). Moreover, the compound was called inactive in [3] and in [4].
Consider `C[C@@](Cc1ccc(O)c(O)c1)(NN)C(=O)O`, for which the activation in [1] is 0.562% (inactive). The compound was classed as inactive in [3] and in [4].
